About 79,000 compounds went through this panel and 15% of them were active in at least one assay; those are over-represented in the sample as a whole. A number with no mark means an inactive call. Calls of active or inactive are those of the source. Cut-off read from the data, not from the text of the source: active = growth inhibition above about 70%; inactive = the rest.
Key:
[1] = NCI Yeast Anticancer Drug Screen. Data for the rad50 strain (AID 155);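 note: 0% = growth of vehicle-only cultures of the same strain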; details: S. cerevisiae rad50 strain growth inhibition, active compounds read high
Outline: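 Relative growth inhibition (compound vs vehicle) was measured in yeast with a defined repair-gene alteration.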

[2] = NCI Yeast Anticancer Drug Screen. Data for the mec2-1 strain (AID 157); details: S. cerevisiae mec2-1 strain, active compounds read high
Outline: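 Using mec2-1 yeast: add compound, measure growth, express inhibition versus vehicle-treated cultures.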

[3] = NCI Yeast Anticancer Drug Screen. Data for the sgs1 mgt1 strain (AID 161);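 note: 0% = growth of cultures given vehicle only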; details: S. cerevisiae sgs1 mgt1 strain, active compounds read high
Outline: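 This yeast growth screen uses a strain with defined DNA-repair lesions; compound-treated growth is compared with vehicle-treated growth.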

[4] = NCI Yeast Anticancer Drug Screen. Data for the cln2 rad14 strain (AID 165);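 note: 0% = growth equal to vehicle treated cultures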; details: S. cerevisiae cln2 rad14 strain, active compounds read high
Outline: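 Yeast strain cln2 rad14, bearing defects in cell cycle control and DNA repair, serves as the test system; values reflect growth inhibition compared with vehicle.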

[5] = NCI Yeast Anticancer Drug Screen. Data for the bub3 strain (AID 167); details: S. cerevisiae bub3 mutant strain, active compounds read high
Outline: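 Screening used yeast with an engineered genetic alteration affecting cell cycle control. Compound-exposed cultures were compared with vehicle cultures, and reduced growth was taken as inhibition.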

[6] = NCI Yeast Anticancer Drug Screen. Data for the mlh1 rad18 strain (AID 175); details: S. cerevisiae mlh1 rad18 strain growth inhibition, active compounds read high
Outline: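 Steps: expose repair-defective yeast to compound; measure growth; express inhibition against vehicle-treated controls.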

[7] = at 5.0 µM (retest, dose inferred, filed as 0.5)
[8] = at 50.0 µM (retest, dose inferred, filed as 5.0)

Row | SMILES | growth inhibition [1, 7] | growth inhibition [1, 8] | growth inhibition ([1]; at 50.0 µM) | growth inhibition [2, 7] | growth inhibition [2, 8] | growth inhibition ([2]; at 50.0 µM) | growth inhibition [3, 7] | growth inhibition [3, 8] | growth inhibition ([3]; at 50.0 µM) | growth inhibition [4, 7] | growth inhibition [4, 8] | growth inhibition ([4]; at 50.0 µM) | growth inhibition [5, 7] | growth inhibition [5, 8] | growth inhibition ([5]; at 50.0 µM) | growth inhibition [6, 7] | growth inhibition [6, 8] | growth inhibition ([6]; at 50.0 µM)
1 | CCCC(C)c1ccc(O)cc1 (stereo not given) | 6% | 13% | 57.4% | 1% | 16% | 43.9% | 0% | 16% | 51.7% | 4% | -3% | -26.3% | -2% | 17% | 24.6% | 2% | 39% | 91.7% (active)
2 | CCN1CCC(O)(/C=C/c2ccc(Cl)c(Cl)c2)C(C(=O)/C=C/c2ccc(Cl)c(Cl)c2)C1 (stereo not given) | 99% (active) | 99% (active) | 99% (active) | 99% (active) | 100% (active) | 99.4% (active) | 99% (active) | 100% (active) | 99.5% (active) | 99% (active) | 99% (active) | 97.8% (active) | 99% (active) | 99% (active) | 99% (active) | 99% (active) | 97% (active) | 98.9% (active)
3 | O=S(=O)(CCCl)Cc1ccccc1 | -145% | -144% | 5.2% | -45% | -39% | -0.4% | -61% | -37% | 14% | -50% | -50% | 10.7% | -69% | -66% | 10.7% | -144% | -100% | 10.8%
4 | Nc1cc(S(=O)(=O)O)cc2cc(S(=O)(=O)O)c(N=Nc3ccccc3)c(O)c12 | 0% | -1% | 99.3% (active) | -2% | 5% | 99.2% (active) | 0% | 0% | 99.3% (active) | 12% | 3% | 96.5% (active) | -36% | 10% | 99% (active) | 0% | 1% | 98.7% (active)
5 | Cn1nc(-c2ccc3c(c2)OCO3)[n+]([O-])c2c(=O)n(C)c(=O)nc1-2 | -2% | 79% (active) | 99.2% (active) | -7% | 97% (active) | 99.7% (active) | 0% | 98% (active) | 99.5% (active) | -6% | 97% (active) | 98.2% (active) | -8% | 96% (active) | 99.4% (active) | -7% | 97% (active) | 99.5% (active)
6 | c1ccc(NN=C(c2ccccc2)c2ccccc2)cc1 | -2% | 76% (active) | 94.2% (active) | -17% | 55% | 94.3% (active) | 7% | 68% | 95.8% (active) | 1% | 63% | 91.8% (active) | 12% | 83% (active) | 93.8% (active) | 12% | 91% (active) | 95.2% (active)
7 | COc1cc(CNC(=O)CCCCCCCC/C=C/Br)ccc1O | -32% | 93% (active) | 84.7% (active) | -7% | 96% (active) | 85.8% (active) | -2% | 92% (active) | 90.5% (active) | -4% | 94% (active) | 85% (active) | -4% | 95% (active) | 87.6% (active) | -16% | 92% (active) | 87.5% (active)
8 | CCCCCCCCCc1cc(O)c(O)cc1CCCCCCCCC | -8% | 80% (active) | 22.4% | -13% | 68% | 25.2% | -7% | 42% | 42.9% | -23% | 86% (active) | 54.1% | -12% | 79% (active) | 22.4% | -2% | 66% | 1.65%
9 | CC[N+](C)(CC)CCCOC(=O)c1ccccc1Oc1ccc(C)cc1 | 1% | 0% | 75.5% (active) | -17% | -8% | 13.8% | -9% | -7% | 21.9% | -4% | -6% | -0.85% | 2% | 42% | 12.8% | 15% | 3% | 14.9%
10 | CCCC/C=C(/CCCNCCc1ccccc1)[Si](C)(C)C | 88% (active) | 98% (active) | 90.4% (active) | 90% (active) | 99% (active) | 93% (active) | 98% (active) | 99% (active) | 93.4% (active) | 89% (active) | 99% (active) | 91.5% (active) | 98% (active) | 99% (active) | 91.5% (active) | 97% (active) | 99% (active) | 90.9% (active)

Reference: PubChem BioAssay (NCI)
